Laboratory results reported in article PMC4336329 (PLoS ONE, 2015).
About 2,200 (0.71%) of roughly 310,000 compounds showed an effect of 50% or more. Effects have a minus sign here. Shown is part of a subset that was picked to be rich in strong results.

target: human ether-à-go-go-related gene (hERG) potassium channel (human, UniProt Q12809); assay: primary screen, population patch clamp on CHO cells stably expressing hERG; higher = less effect of the substance
Sequence (Q12809 whole entry, looked up): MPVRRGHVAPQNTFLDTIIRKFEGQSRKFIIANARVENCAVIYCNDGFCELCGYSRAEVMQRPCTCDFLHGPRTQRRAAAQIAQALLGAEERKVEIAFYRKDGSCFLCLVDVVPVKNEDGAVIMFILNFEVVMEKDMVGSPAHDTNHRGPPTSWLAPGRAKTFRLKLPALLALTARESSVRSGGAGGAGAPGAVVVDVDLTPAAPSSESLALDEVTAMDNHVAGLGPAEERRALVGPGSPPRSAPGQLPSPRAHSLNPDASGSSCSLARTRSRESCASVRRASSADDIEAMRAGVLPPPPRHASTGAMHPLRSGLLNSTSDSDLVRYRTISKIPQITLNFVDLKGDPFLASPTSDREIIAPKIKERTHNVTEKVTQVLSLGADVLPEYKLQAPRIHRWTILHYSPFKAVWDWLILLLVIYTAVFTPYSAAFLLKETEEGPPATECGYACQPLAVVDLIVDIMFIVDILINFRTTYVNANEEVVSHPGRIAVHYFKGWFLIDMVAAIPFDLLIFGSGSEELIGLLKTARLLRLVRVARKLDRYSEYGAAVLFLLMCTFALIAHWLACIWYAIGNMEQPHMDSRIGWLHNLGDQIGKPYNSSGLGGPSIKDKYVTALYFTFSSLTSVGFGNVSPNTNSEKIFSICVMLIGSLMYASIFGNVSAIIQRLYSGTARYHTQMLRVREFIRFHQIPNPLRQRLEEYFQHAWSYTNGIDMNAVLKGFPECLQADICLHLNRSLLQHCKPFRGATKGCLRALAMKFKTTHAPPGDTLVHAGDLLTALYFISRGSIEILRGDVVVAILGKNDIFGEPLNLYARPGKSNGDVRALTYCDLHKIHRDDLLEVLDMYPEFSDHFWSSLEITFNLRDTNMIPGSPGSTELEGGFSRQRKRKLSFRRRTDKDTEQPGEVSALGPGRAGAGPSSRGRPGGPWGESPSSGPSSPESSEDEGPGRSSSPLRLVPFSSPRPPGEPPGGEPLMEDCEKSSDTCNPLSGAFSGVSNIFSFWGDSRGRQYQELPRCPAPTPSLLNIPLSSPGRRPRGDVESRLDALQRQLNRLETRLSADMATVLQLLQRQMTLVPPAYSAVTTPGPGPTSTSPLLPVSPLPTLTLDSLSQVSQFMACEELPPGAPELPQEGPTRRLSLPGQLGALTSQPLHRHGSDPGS

| Compound | hERG current change (%, negative = inhibition) at 1uM [%] |
| --- | --- |
| COc1ccc(F)cc1S(=O)(=O)NCC(c1ccc2c(c1)OCO2)N1CCN(C)CC1 (stereo not drawn) | -12.6 |
| COc1ccc(Nc2nc(N)nc(CN3CCc4ccccc4C3)n2)cc1 | -23.3 |
| Cc1oc(-c2ccccc2Cl)nc1CN1CCCN(C(=O)c2ccco2)CC1 | -21.4 |
| Cc1cccc(CN2CCC(C(=O)Nc3cccc(-c4cccc(F)c4)c3)CC2)n1 | -66.1 |
| CCN=C1SC(CC(=O)Nc2ccc(C(F)(F)F)cc2)C(=O)N1CC (stereo not drawn) | 1.51 |
| CC(C)OC(=O)/C(=C\c1ccccc1)NC(=O)c1ccccc1 | 9.47 |
| O=C(Cn1nc(-c2ccccc2)c2ccccc2c1=O)Nc1ccc2c(c1)nc1n2CCOC1 | 13.3 |
| COc1cc(O)c(C(CCN2CCCC(C)C2)c2ccc(N(C)C)cc2)c(OC)c1 (stereo not drawn) | -9.72 |
| Cc1cccc(NC(=O)c2c(C)nc3ccccn23)c1 | 3.98 |
| O=C(Nc1ccnn1C1CCN(Cc2ccccc2OCCO)CC1)c1cccc(F)c1 | -6.97 |
| COc1cc(NC(=S)N2CCN(C)CC2)cc(OC)c1 | 14.3 |
| Cn1c(N)c(C(=O)COC(=O)CCCOc2ccc(Cl)cc2Cl)c(=O)n(C)c1=O | 16 |
| Cc1cc(N2CCCC2)ccc1NC(=O)CN1C(=O)NC(C)(c2ccccc2)C1=O (stereo not drawn) | 16 |
| O=C(Cn1cc2c(n1)CCCC2)N1CCCC1 | 8.36 |
| CCOC(=O)c1ccc(Oc2nc(NC(C)(C)C)nc(N(C)C)n2)cc1 | 6.02 |
| CCOC(=O)c1cnc(-n2nc(C)cc2C)nc1Nc1ccc(O)cc1 | 14.2 |
| O=C(c1ccc(Cl)s1)N1CCCC1 | 6.35 |
| COC(=O)C1=C(c2ccc(F)cc2OCc2ccccc2)C[C@@H]2CC[C@H]1N2C(=O)NCc1ccc(Cl)cc1 | 14.6 |
| CCOc1ccc(CN2CCN(CC3CC3)CC2CCO)cc1 (stereo not drawn) | -20.7 |
| Cc1nc2ccccc2n1C1CCN(CC(=O)NCc2ccc(F)cc2)CC1 | -23.3 |
| CCOc1ccc(C(=O)N2CCN(c3ccccc3)CC2)cc1 | -0.559 |
| Cc1cccn2c(=O)c3cc(C(=O)NCC4CCCO4)c(=N)n(Cc4ccc(F)cc4)c3nc12 (stereo not drawn) | -80.4 |
| Brc1ccc(-c2cnco2)cc1 | 9.53 |

| Compound | hERG current change (%, negative = inhibition) at 1uM [%] |
| --- | --- |
| CCOC(=O)N1CCN(Cc2nc(N)nc(Nc3ccc(Cl)cc3)n2)CC1 | -22.7 |
| CC(C)C(OC(=O)c1cccs1)C(=O)NCc1ccco1 (stereo not drawn) | 12.2 |
| Cc1sc2ncn(Cc3ccccc3F)c(=O)c2c1C | 1.65 |
| Cc1ccc(C(=O)N2CCN(c3ccc([N+](=O)[O-])cc3)CC2)o1 | -79 |
| CC(C)CCN1CCN(Cc2cccn2-c2nccs2)CC1CCO (stereo not drawn) | -17.6 |
| c1ccc2c(c1)OCCOCCOCCOCCOCCOc1ccccc1OCCOCCOCCO2 | -8.98 |
| Cc1ccc(-c2cc(-c3ccccc3)cc(-c3ccccc3)[n+]2-c2ccccc2)cc1.[O-][Cl+3]([O-])([O-])[O-] | -80.4 |
| COc1ccc(C(C)=O)cc1COC(=O)c1cnc(C)cn1 | 17.6 |
| CCCCNC(=O)C1CCC(CNS(=O)(=O)c2c(C)cc(C)cc2C)CC1 (stereo not drawn) | -13.4 |
| CC(C)c1ccc(NC(=O)CSc2nnc(-c3ccccn3)n2C)cc1 | -4.65 |
| O=C(CN1C(=O)NC2(CCCC2)C1=O)Nc1ccc(Cl)c(C(F)(F)F)c1 | 9.87 |
| CC1(c2ccc([N+](=O)[O-])cc2)Nc2ccccc2S1 (stereo not drawn) | 10.9 |
| COCCCn1c(=NC(C)=O)c(C#N)cc2c(=O)n3cccc(C)c3nc21 | -7.03 |
| CCCCOc1c(Cl)cc(C(=O)N(C)CC(=O)Nc2ccc(N3CCOCC3)cc2)cc1OCC | 9.76 |
| Cn1c(N)c(C(=O)COc2ccc(Cl)cc2Cl)c(=O)n(C)c1=O | 12.3 |
| Cc1ccc([N+](=O)[O-])c(OCCCN2CCC(Cc3ccccc3)CC2)c1.O=C(O)C(=O)O | -95.8 |
| CCN(CC)CC(=O)N1CCCC(C(=O)c2ccccc2OC)C1 (stereo not drawn) | 6.77 |
| COc1ccc(-n2c(SCC(=O)NCc3cccs3)nnc2-c2ccoc2C)cc1 | -55.9 |
| CCOc1ccc(Nc2nc(N)nc(CCl)n2)cc1 | 7.02 |
| COc1ccc(CCNC(=O)c2cc3c(=O)n4ccccc4nc3n(CC3CCCO3)c2=N)cc1OC (stereo not drawn) | -90.3 |
| O=C(c1cc(F)ccc1F)C1CCCN(CCCc2ccccc2)C1 (stereo not drawn) | -76.6 |
| O=C1OC(c2ccccc2)c2ccccc21 (stereo not drawn) | 9.85 |
